A selection: hits, their analogues and other compounds. The true share with any hit is near 10%.
G9a inh: inhibitors of human histone lysine methyltransferase G9a. Q96KQ7. G9a H3K9 monomethylation, AlphaScreen, 2 h. Potency, µM (top dose mostly 102 µM), inactives show at the top dose activity, negative = inhibition, usual class: inhibitors. 8.8% of 350,000 active. AID 504332; further: on the % scale 0 is the no-effect control and ±100 the full control effect; nearly all actives have a fitted effect of over 75% in size
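G9a (20 nM) preincubated 15 min RT with compounds, then 500 nM biotinylated H3K9 peptide and 20 uM SAM added; 2 h RT reaction. Monomethyl-H3K9 product detected by AlphaScreen with anti-H3K9me1 antibody, streptavidin donor and anti-rabbit IgG acceptor beads.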
JMJD2A Tudor inh: inhibitors of human JMJD2A Tudor domain; O75164; AlphaScreen JMJD2A-Tudor / H3K4me3 peptide binding; Potency, µM (highest dose often 114 µM), for the others: top-dose activity change, negative = inhibition, actives largely listed as inhibitors; 4.4% of 390,000 active; further: on the % scale 0 is the no-effect control and ±100 the full control effect; nearly all actives have a fitted effect of over 50% in size
Target sequence (O75164 whole entry, looked up, the tested form may be a part): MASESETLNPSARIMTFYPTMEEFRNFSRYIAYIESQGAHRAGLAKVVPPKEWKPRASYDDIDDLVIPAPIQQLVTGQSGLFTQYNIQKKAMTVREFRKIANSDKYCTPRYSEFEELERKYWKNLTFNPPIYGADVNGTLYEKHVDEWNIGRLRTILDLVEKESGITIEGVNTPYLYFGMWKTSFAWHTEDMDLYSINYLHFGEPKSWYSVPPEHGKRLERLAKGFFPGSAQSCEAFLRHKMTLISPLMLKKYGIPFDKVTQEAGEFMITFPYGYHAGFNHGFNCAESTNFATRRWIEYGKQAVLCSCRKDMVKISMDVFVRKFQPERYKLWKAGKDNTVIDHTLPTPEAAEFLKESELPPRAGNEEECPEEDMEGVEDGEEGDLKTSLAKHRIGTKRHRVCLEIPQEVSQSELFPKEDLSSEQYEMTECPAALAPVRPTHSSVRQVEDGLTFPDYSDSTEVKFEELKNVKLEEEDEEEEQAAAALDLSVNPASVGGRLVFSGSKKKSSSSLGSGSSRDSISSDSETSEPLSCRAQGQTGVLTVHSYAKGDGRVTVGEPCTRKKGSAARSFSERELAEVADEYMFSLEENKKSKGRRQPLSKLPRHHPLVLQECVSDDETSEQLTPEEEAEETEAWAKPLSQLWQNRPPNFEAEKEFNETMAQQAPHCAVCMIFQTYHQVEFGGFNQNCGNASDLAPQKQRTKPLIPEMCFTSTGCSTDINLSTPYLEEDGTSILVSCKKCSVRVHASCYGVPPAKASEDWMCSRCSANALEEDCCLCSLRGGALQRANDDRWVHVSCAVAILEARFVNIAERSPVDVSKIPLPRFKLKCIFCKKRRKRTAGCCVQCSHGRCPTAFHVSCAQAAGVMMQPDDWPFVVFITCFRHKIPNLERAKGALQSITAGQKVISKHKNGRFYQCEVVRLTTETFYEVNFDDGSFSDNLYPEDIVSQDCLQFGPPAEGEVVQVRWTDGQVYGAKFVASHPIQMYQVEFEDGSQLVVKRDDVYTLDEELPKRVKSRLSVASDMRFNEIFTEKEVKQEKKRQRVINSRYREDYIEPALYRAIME
GLS inhibitor: glutaminase GLS (human) inhibition | O94925 | GLS enzymatic activity, qHTS titration | Potency, µM (series often up to 45.5 µM), inactives show at the highest dose activity change, negative = inhibition, hits mostly inhibitors | 0.21% of 410,000 active; further: on the % scale 0 is the no-effect control and ±100 the full control effect
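Read-out is an Amplex red fluorescence increase coupled through glutamate oxidase and HRP, measured before and after 30 min room-temperature incubation. hKGA is in 45 mM KH2PO4 (pH 8.2) with 0.02% Tween-20; glutamine added as 1mM solution.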
HP1b binding inh: blocks HP1-beta chromodomain binding to methylated histone tails; P83916; AlphaScreen HP1-beta / biotin-H3K9me3 peptide binding; Potency, µM (top dose mostly 114 µM), inactives show top-dose activity change, negative = inhibition, hits mostly inhibitors; 0.56% of 390,000 active; further: nearly all actives have a fitted effect of over 70% in size
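HP1-beta protein (50 nM final) preincubated 30 min at room temperature with biotinylated H3(1-18)K9me3 peptide (50 nM) in PBS pH 7.4, 0.01% Tween-20, then compound added for 30 min. AlphaScreen streptavidin donor/nickel chelate acceptor beads (10 ug/mL final), 30 min dark, luminescence read.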
BAZ2B inh: BAZ2B (human) inhibition. Potency, µM (titrated, usually from 114 µM), for inactives: top-dose activity change, negative = inhibition, hits mostly inhibitors. AlphaScreen BAZ2B-H3K14Ac peptide displacement. AID 504333. 4.4% of 360,000 active; further: on the % scale 0 is the no-effect control and ±100 the full control effect; nearly all actives have a fitted effect of over 60% in size
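Multi-concentration screen (max 110 uM) measuring displacement of acetylated histone H3 peptide from BAZ2B by AlphaScreen, using 50 nM protein, 50 nM peptide and 10 ug/mL streptavidin donor plus Ni-chelate acceptor beads.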
An asterisk follows results filed as active; ? = inconclusive; / = no result shown; [ ] = remark or other dose. The call rests on the fitted dose curve; in most records, active means well fitted curve in the direction sought with a large enough effect; inconclusive means small, poorly fitted or top-dose-only effect, or another doubt; inactive means no such curve, though single readings can be large; an effect the other way counts as inactive or inconclusive. Potency means the concentration at half of the fitted maximal effect.

SMILES | G9a inh | JMJD2A Tudor inh | GLS inhibitor | HP1b binding inh | BAZ2B inh
O=C(c1ccco1)n1c(=S)nc2ccccn21 | ? | -27.0% | -21.9% | -25.2% | 6.4%
CN1CCN(c2ccc(CNC(=O)C3Cc4c(-c5ccc(Cl)cc5)ccnc4O3)cc2)CC1 (stereo not given) | / | / | 27.9% | / | /
CCn1c(=O)c2cc(C(=O)NC3CCC(C)CC3)sc2c2ccccc21 (stereo not given) | -0.8%[59 µM] | 3.4% | -10.5% | 36.2% | -19.4%
CC(C)(C)OC(=O)CN1C(=O)S/C(=C\c2ccc(-c3cccc(C(=O)O)c3)o2)C1=O | 56.2µM* | / | / | / | ?
CC1(CNC(=O)C(=O)NCC2(C)CO2)CO1 (stereo not given) | / | -5.5% | -0.6% | 14.8%[57 µM] | /
O=C(NNC1=NCCCCC1)c1ccccc1 | -50.6% | 3.16µM* | 23.9% | -21.6% | -8.2%
COc1ccc(C2=CC3=C(Br)C(=O)C(C)(OC(=O)c4ccco4)C(=O)C3=CO2)cc1 (stereo not given) | ? | 28.2µM* | -13.7% | ? | 44.7µM*
CCCCNc1nc(Oc2ccc(=O)n(-c3ccccc3)n2)nc(N(C)C)n1 | -3.3%[59 µM] | -18.9% | 0.5% | 10.4% | -12.7%
COc1ccc(OC)c(NC(=O)Cn2c(C)nc3ccccc3c2=O)c1 | 39.1% | -17.4% | -5.0% | 27.1% | 6.3%
CCSc1nc(N)c2c3c(sc2n1)CN(C)CC3 | 44.7µM* | / | / | / | 6.9%
COCCCNc1nc2nonc2nc1N1CCN(C2CCCC2)CC1 | -21.6% | -2.1% | 2.1% | 29.4% | -27.7%
CCc1cc2c(=O)n(-c3ccc(C)cc3)cnc2s1 | -44.6%[59 µM] | -3.1% | 1.4% | 33.6% | -4.5%
Cc1ccc(OCC(=O)NC2=NCCS2)cc1 | / | -16.9% | 10.9% | ? | -6.5%
CCCC(C(=O)Nc1ccc(S(=O)(=O)N2CCOCC2)cc1)c1ccccc1 (stereo not given) | 32.6%[12.7 µM] | -7.4% | 5.3% | 13.0% | 7.3%
COc1ccc(C(O)P(=O)(OCCC(C)C)c2ccc(N(C)C)cc2)cc1 (stereo not given) | 15.9% | -21.4% | 14.3% | 32.4% | -17.7%
CN1CCCCCC1=Nc1ccc([N+](=O)[O-])cc1 | / | -8.7% | -7.5% | 8.0% | /
O=C(NCc1cccnc1)/C(=C\c1ccc(-c2ccc(Br)cc2)o1)S(=O)(=O)c1ccccc1 | 14.1µM* | ? | 8.4% | -4.7% | ?
O=C(NNC(=S)Nc1ccc(Br)cc1)c1cccnc1 | 10µM* | -16.1% | 33.6% | 10.1% | -0.9%
CCN(C[C@H]1N[C@@](CC)(C(=O)OC)[C@H]2C(=O)N(C)C(=O)[C@@H]12)C(=O)c1ccccc1 | / | -20.3% | -2.9% | 67.8% | /
Cc1ccc(-n2c3c(cc(-c4nc(-c5ccc(Cl)cc5)cs4)c2=O)C(=O)CC(C)(C)C3)cc1 | 15.2%[59 µM] | 19.5% | -1.1% | 71.1% | 6.4%
Cc1ccccc1C(=O)n1nc(-c2ccco2)nc1NCc1ccc(Cl)cc1 | 5.1%[59 µM] | -7.3% | -0.8% | -4.9% | -14.8%
Cc1cc(NC(=O)CN2CCN(c3ccccc3O)CC2)no1 | ? | 79.4µM* | 46.0% | 8.4% | -1.4%
Cc1ccc(N2CCN(C(=O)C3CCN(S(=O)(=O)c4ccc5c(c4)oc(=O)n5C)CC3)CC2C)cc1 (stereo not given) | -36.8%[59 µM] | -15.2% | 4.9% | 12.2% | -15.6%
COc1ccc(C2=Nn3c(nnc3-c3cc(OC)ccc3OC)SC2)c(OC)c1 | / | 79.4µM* | / | / | /
Oc1ccc(Cc2ccccc2)c2cccnc12 | / | 79.4µM* | ? | 34.1% | /
CC1(C)CC(=O)C2=C(C1)NC(Nc1nc3ccccc3o1)=NC2c1cccc(F)c1 (stereo not given) | / | -6.2%[57.1 µM] | / | 27.3%[57 µM] | /
COc1ccccc1C(=O)NC(=O)CSc1nnnn1C | / | -8.8% | 1.1% | 31.5% | /
CN(C)c1ccc(/C=N/NC(=S)NCc2ccccc2)cc1 | ? | 12.6µM* | 42.1% | 50.1µM* | ?
O=C(Nc1ccc(F)cc1F)c1ccc2c(c1)OCCO2 | ? | -10.3% | -6.5% | 34.5% | 1.9%
O=C(NCCN1CCOCC1)c1cc([N+](=O)[O-])ccc1Cl | 56.2µM* | 0.0% | 6.9% | 58.3% | ?
